This is an account of results in PubChem BioAssay AID651551 (Sanford-Burnham Center for Chemical Genomics, 2012).

The target in the assay is PEG-3 (UniProt Q6IN02). Description: GAPDH versus PEG-3 reporter suppression – cell-based, luminescence, counter-screen for PEG-3 promoter inhibitor project, SAR follow-up (AID 651551). As to conditions: HeLa PEG-Prom / GAPDH luciferase reporter, 6 or 24 h, run 3, 24 h; at 99 µM (top of the series).
Turning to `CCCn1nc(C(=O)Nc2nc(-c3ccncc3)cs2)c2ccccc2c1=O`, the inhibition % (higher = more inhibition) was 44.6%.

For `COc1ccccc1Nc1nc(-c2sc(NC(=O)c3ccco3)nc2C)cs1`, the inhibition % (higher = more inhibition) was found to be 21.6%.

In the case of `Cc1cc(NC(=O)c2ccccc2)n(-c2nc3ccccc3n2C)n1`, the inhibition % (higher = more inhibition) is 3.97%.

With `Cc1cc(NC(=O)c2ccccc2)n(-c2nc3ccccc3[nH]2)n1`, the inhibition % (higher = more inhibition) is 79.1%.

As to `COCCCNC(=O)c1ccc(Cn2c(=O)c3ccccc3n(Cc3ccccc3C#N)c2=O)cc1`, the inhibition % (higher = more inhibition) was 73.4%.

Turning to `Cc1ccc(Cl)cc1Nc1nc(-c2sc(NC(=O)c3ccco3)nc2C)cs1`, the inhibition % (higher = more inhibition) was -26.2%.

As to `O=C(Nc1nccs1)c1nn(-c2ccccc2)c(=O)c2ccccc12`, the inhibition % (higher = more inhibition) is 29.1%.

Take `CCCn1nc(C(=O)Nc2nc(-c3ccccn3)cs2)c2ccccc2c1=O`: the inhibition % (higher = more inhibition) amounted to 40.8%.

On to `CCCn1nc(C(=O)Nc2nc3ccccc3s2)c2ccccc2c1=O`, for which the inhibition % (higher = more inhibition) turned out to be 16.5%.

For the compound `COc1ccc(Cl)cc1Nc1nc(-c2sc(NC(=O)c3ccccc3)nc2C)cs1`, the inhibition % (higher = more inhibition) amounted to 60.5%.

For the compound `O=C(Nc1nc2ccccc2s1)c1nn(-c2ccccc2)c(=O)c2ccccc12`, the inhibition % (higher = more inhibition) is -21.2%.

Take `CCn1cc(C(=O)NCc2ccco2)c(=O)c2cc(S(=O)(=O)N3CCCC3)ccc21`: the inhibition % (higher = more inhibition) was 46.7%.

Consider `Cc1nc(NC(=O)c2ccccc2)sc1-c1csc(Nc2cccc(Cl)c2C)n1`, for which the inhibition % (higher = more inhibition) is -61.4%.

As for `Cc1cc(NC(=O)c2cccc(C)c2C)n(-c2nc3ccccc3[nH]2)n1`, the inhibition % (higher = more inhibition) stood at 3.97%.

Turning to `COc1ccc(-n2nc(C(=O)NCC(=O)Nc3cccc(OC)c3)c3ccccc3c2=O)cc1`, the inhibition % (higher = more inhibition) turned out to be 8.99%.

Regarding `O=C(Nc1nc(-c2ccccc2)cs1)c1nn(-c2ccccc2)c(=O)c2ccccc12`, the inhibition % (higher = more inhibition) is 11.5%.

As to `Cc1cc(NC(=O)c2ccccc2C(F)(F)F)n(-c2nc3ccccc3[nH]2)n1`, the inhibition % (higher = more inhibition) worked out at 94.1%.

Consider `Cc1nc(NC(=O)c2ccccc2)sc1-c1csc(Nc2ccccc2Cl)n1`, for which the inhibition % (higher = more inhibition) is -104%.

In the case of `CCn1nc(C(=O)Nc2nc(-c3ccccn3)cs2)c2ccccc2c1=O`, the inhibition % (higher = more inhibition) was 39.1%.

For the compound `COc1ccc(-n2nc(C(=O)NCC(=O)Nc3ccc(OC)c(OC)c3)c3ccccc3c2=O)cc1`, the inhibition % (higher = more inhibition) is 34.1%.

Consider `COc1ccc(-n2nc(C(=O)NCC(=O)Nc3cc(OC)c(OC)c(OC)c3)c3ccccc3c2=O)cc1OC`, for which the inhibition % (higher = more inhibition) was 34.1%.

Turning to `Cc1cc(NC(=O)c2ccccc2C)n(-c2nc3ccccc3[nH]2)n1`, the inhibition % (higher = more inhibition) stood at 38%.

As to `Cc1nc(NC(=O)c2ccccc2)sc1-c1csc(Nc2ccccc2)n1`, the inhibition % (higher = more inhibition) was found to be 76.8%.
